A selection: hits, their analogues and other compounds. The true share with any hit is near 4%.
D1 antag: blocks dopamine activation of the human D1 receptor. P21728. HEK293 TREx D1 cells, calcium flux, dopamine EC80; active compounds read low. activity change, negative = inhibition, % at 10 µM. 3.2% of 360,000 active; in the data active means activity change below about -30%
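HEK293 T-REx cells expressing inducible, force-coupled D1 receptor; no-wash Ca dye, 30–90 min RT. Cmpd → 180 s read at 1 Hz → EC80 DA → 180 s read.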
GRP78 ERSR act: induces the endoplasmic reticulum stress response in human glioma cells; U87-MG GRP78 promoter luciferase reporter, 16 h; Potency, µM, most hits filed as activators; 0.02% of 420,000 active; AID 602332; active means well fitted activation curve with a large enough effect; inconclusive means small, poorly fitted or top-dose-only effect; inactive means no such curve, though single readings can be large or run the other way; further: series mostly up to about 76 µM; nearly all actives have a fitted effect of over 35% in size
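Stably transfected U87-MG glioma cells carrying a GRP78-based luciferase sensor; 16 h compound incubation. Luminescence end-point read 10 min after Bright-Glo addition at room temperature.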
D1 PAM: enhances dopamine response at the human D1 receptor; 0.036% of 360,000 active; potentiation, % at 10 µM; P21728; HEK293 TREx D1 cells, calcium flux, dopamine EC20 potentiation; in the data active means potentiation above about 30%
D1 agonist: human D1 receptor agonism. 1% of 360,000 active. HEK293 T-REx D1 cells, calcium flux, agonist mode. AID 504660. activation, % at 2 µM
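Agonism was scored from calcium flux recorded over 180 s (1 read/s) after pintool compound addition, following a 10-cycle baseline. Cells were inducible force-coupled HEK293 TREx D1, plated overnight at 30 C and loaded with no-wash calcium dye.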
TRHR PAM: allosterically enhances the human TRH receptor. TRHR cells, fluo-8 calcium fluorescence, EC20 TRH enhancement. enhancement, % at 2 µM. 0.66% of 360,000 active; in the data active means enhancement above about 30%
Target sequence (P34981 whole entry, looked up): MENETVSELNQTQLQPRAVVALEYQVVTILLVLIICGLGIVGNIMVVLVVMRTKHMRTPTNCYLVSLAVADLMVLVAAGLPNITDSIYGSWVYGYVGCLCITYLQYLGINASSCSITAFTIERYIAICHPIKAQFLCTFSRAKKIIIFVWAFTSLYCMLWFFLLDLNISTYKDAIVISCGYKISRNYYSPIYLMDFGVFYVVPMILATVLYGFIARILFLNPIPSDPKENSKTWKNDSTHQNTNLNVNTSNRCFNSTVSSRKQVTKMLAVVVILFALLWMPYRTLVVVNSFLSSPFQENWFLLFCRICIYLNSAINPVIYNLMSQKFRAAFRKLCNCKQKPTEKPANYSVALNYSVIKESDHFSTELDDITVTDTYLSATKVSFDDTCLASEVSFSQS
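Enhancer read-out: after compound pinning and an initial kinetic agonist-mode read, an EC20 of TRH (10 nM final) was injected and fluo-8 calcium signal (Ex 480/Em 530) followed at 1 s/cycle for 100 cycles in TRHR-expressing cells.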
TRHR agonist: agonists of human TRH receptor; activation, % at 2 µM; AID 493084; TRHR cells, calcium flux fluo-8, FDSS agonist mode; 0.18% of 360,000 active; P34981
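Steps: seed TRHR cells overnight; add fluo-8 no-wash Ca dye, RT 30 min–1.5 h; record 10 s baseline; pin-transfer compounds; monitor fluorescence 1 cycle/s for the agonist window. Calcium increases flag candidate agonists.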
Each line names hits and unclear results; the compound was inactive in the other large screens; ! = not active in a repeat. Unless noted, no stated cut-off is given here; in the data, active means activation above about 30%; inactive means the rest.

c1ccc(-c2ccccc2OCCCN2CCCCC2)cc1	D1 antag -54
CCCCn1c(N)c(N(CC(C)C)C(=O)Cn2c(=O)oc3ccccc32)c(=O)[nH]c1=O	D1 antag -44
O=C(Nc1ccccc1N1CCCC1)c1ccccc1Cl	none
CCCCC(C(=O)N/N=C/c1ccccn1)C(=O)N/N=C/c1ccccn1	TRHR PAM 35
O=C(COC(=O)CCc1ccc(S(=O)(=O)N2CCOCC2)cc1)Nc1ccc(Cl)cn1	D1 agonist 36!
CC(=O)Nc1c(O)nc(SCC(=O)Nc2nnc(CC(C)C)s2)[nH]c1=O	none
CN(CC1CCOCC1)C(=O)CC1C(=O)NCCN1Cc1cccc(C(F)(F)F)c1 (configuration not stated)	D1 antag -77
COc1ccc(/C=C(/C#N)C(=O)Nc2ccc(C)cc2C)cc1C(=O)O	D1 antag -35
CC1CCc2c(sc3ncnc(NCc4cccnc4)c23)C1 (configuration not stated)	none
Cc1ccc(NC(=O)c2cccc(NC(=O)N3CCSc4ncccc43)c2)cc1Cl	none
COc1ccc(NCc2cc3cc4c(cc3n(CC(=O)Nc3ccc(C)cc3C)c2=O)OCO4)cc1	none
CCOC(=O)c1ccc(Nc2nnc(C(C)(C)C)c(=O)[nH]2)cc1	D1 antag -55.9
Cc1ccc(-c2nn(-c3ccccc3)cc2/C=N/O)cc1	D1 PAM 38, D1 agonist 58
Cc1ccc(CNC(=O)CSc2c3c(nc4ccc(Cl)cc24)CCCC3)o1	none
Cc1ccc2c(c1)C(c1ccccc1)N(C(=O)C(C)C)CC(=O)N2 (configuration not stated)	none
CCN1C(=O)c2cccc3c(S(=O)(=O)NCc4ccccc4)ccc1c23	none
CCc1ccccc1OCCCN1CCCC1	none
CCCn1c(=N)c(C(=O)NC2CCCC2)cc2c(=O)n3cc(C)ccc3nc21	none
Cc1ccccc1C(=O)c1cccn1CC(=O)NCCCN1CCCCC1	none
COc1cc(OC)c(N(C)C(=O)CCNC(=O)Cn2cnc3ccccc3c2=O)cc1Cl	TRHR PAM 30!
COc1ccc2c(CC(=O)Nc3cccc(S(=O)(=O)N4CCOCC4)c3)coc2c1	D1 antag -87
Cc1[nH]cnc1CSCc1ccc(Cl)cc1	D1 agonist 36
CN(C)c1ccc(/C=C/c2cc[n+]([O-])cc2)cc1	D1 agonist 73, TRHR agonist 61 (no result: GRP78 ERSR act)
COc1cc(-c2cc(C(=O)Nc3ccc(O)cc3)c3ccccc3n2)cc(OC)c1OC	none
COc1ccc(NCc2cc3cc4c(cc3n(CC(=O)Nc3ccc(C)cc3)c2=O)OCO4)cc1	D1 agonist 57
O=C(Nc1cccc(-c2cn3ccccc3n2)c1)c1cc2ccccc2oc1=O	D1 antag -35.3
CS(=O)(=O)Nc1ccc(C2=NN(C(=O)c3ccccc3)C(c3cccs3)C2)cc1 (configuration not stated)	D1 antag -34
CCOc1ccc(C2=Nn3c(nnc3-c3ccco3)SC2)cc1	D1 antag -31
O=S(=O)(c1cccc(Cl)c1)n1c(/C=C/c2ccccc2Cl)nc2ccccc21	D1 antag -33
CCOc1ccc(NC(=O)CCN2C(=O)CSc3ccccc32)cc1	none
CN1CCN(CCCNc2c(C=O)c(=O)[nH]c3ccccc23)CC1	none
COc1cccc(Nc2nc(C(N)CO)cs2)n1 (configuration not stated)	none (no result: D1 antag, D1 PAM, D1 agonist, TRHR PAM, TRHR agonist)
Cn1nnnc1Sc1ncnc2scc(-c3ccccc3F)c12	none (no result: GRP78 ERSR act)
Cn1c(CNC(=O)C2CCCCC2)cc2cc(Cl)ccc21	none
Cc1ccc(OCC(=O)N(C)CC(=O)N(CC(C)C)c2c(N)n(CC(C)C)c(=O)[nH]c2=O)c(C)c1	D1 antag -31
Cc1ccc(C(CCN)c2ccco2)cc1 (configuration not stated)	none
CCOC(=O)c1cccc(NS(=O)(=O)c2cc3c(cc2C)NC(=O)CO3)c1	D1 antag -46.4
CC(=O)c1ccccc1NC(=O)COC(=O)c1ccc2c(c1)nc(C)n2-c1ccccc1	none (no result: GRP78 ERSR act)
COCC(C)N=Cc1c(O)[nH]c2ccccc12 (configuration not stated)	none

High-throughput results as filed in PubChem BioAssay.
